The values below are quoted from earlier work in PubChem BioAssay AID977611 (Shanghai Institute of Organic Chemistry, 2013).

About 3,900 (100%) of roughly 3,900 compounds were called active. The limit is not given here; nearly all actives have Kd up to about 4200 µM. So high a share suggests a set chosen from earlier hits. The list shows a part of the results. Where a SMILES comes first, the peptide text is derived from it. Square brackets hold non-standard residues; d marks the D form. Residues, ends and D or L forms follow the SMILES beside them. Peptide text beside a SMILES is read from it. Orn(CH(NH2)2) = NC(N)NCCC[C@H](N)C(=O)O; Cha = N[C@@H](CC1CCCCC1)C(=O)O

The data set can be described thus: PubChem AID 977611. Conditions: PDB protein-ligand complexes, literature Kd.

Take `CC(C)C[C@H](N)C(=O)N[C@@H](Cc1ccc(O)cc1)C(=O)N[C@@H](CC1CCCCC1)C(=O)N[C@@H](CC1CCCCC1)C(=O)N1CCC[C@H]1C(=O)N[C@@H](CCCNC(N)N)C(=O)N1CCC[C@H]1C(=O)N[C@H](C(N)=O)[C@@H](C)O` (H-LY[Cha][Cha]P[Orn(CH(NH2)2)]PT-NH2): the Kd (protein: Chaperone protein DnaK, PDB entry 4hy9) was 80 nM (active).

Take `CC[C@H](C)[C@H](NC(=O)[C@H](CC1CCCCC1)NC(=O)[C@H](Cc1ccc(O)cc1)NC(=O)[C@@H](N)CC(C)C)C(=O)N1CCC[C@H]1C(=O)N[C@@H](CCCNC(N)N)C(=O)N1CCC[C@H]1C(N)=O` (H-LY[Cha]IP[Orn(CH(NH2)2)]P-NH2): the Kd (protein: Chaperone protein DnaK, PDB entry 4hyb) is 350 nM (active).

Take `CC(C)C[C@H](NC(=O)[C@@H](N)CCCCN)C(=O)N[C@@H](Cc1ccc(O)cc1)C(=O)N[C@@H](CC1CCCCC1)C(=O)N[C@@H](CC(C)C)C(=O)N1CCC[C@H]1C(=O)N[C@@H](CCCNC(N)N)C(=O)N1CCC[C@H]1C(=O)N[C@H](C=O)[C@@H](C)O` (H-KLY[Cha]LP[Orn(CH(NH2)2)]PT-aldehyde): the Kd (protein: E. coli Chaperone protein dnaK, PDB entry 3dpo) was 5.5 nM (active).

With `NC1NC(=O)c2c([nH]c(=S)n2CCO)N1` (stereo not drawn), the Kd (protein: 7,8-DIHYDRO-6-HYDROXYMETHYLPTERIN-PYROPHOSPHOKINASE, PDB entry 4ad6) is 16700 nM (active).

For H-VNPTGCARSEPKMS-OH, the Kd (protein: WD repeat-containing protein 5, WDR5, PDB entry 4ery) was 54 nM (active).

Regarding H-INPTGCARSEPKI-OH, under “protein: WD repeat-containing protein 5, WDR5, PDB entry 4erq”, the equilibrium dissociation constant (Kd) was 75 nM (active).

For H-KEKSD-OH, the equilibrium dissociation constant (Kd) (protein: Coatomer subunit beta', PDB entry 4j77) is 3400 nM (active).

Regarding `C[C@H](NC(=O)[C@H](CC(=O)O)NC(=O)[C@H](CCCCN)NC(=O)[C@H](CO)NC(=O)[C@H](C)NC(=O)[C@@H](N)CO)C(=O)O` (H-SASKDA-OH), the dissociation constant (Kd) (protein: Histone-lysine N-methyltransferase SETD7 (Y335F mutant), PDB entry 4j7i) is 8800 nM (active).

For `NC(N)=N/C=C/C[C@H](N[C@H](CCC(=O)O)C(=O)O)C(=O)O`, for the setting “protein: Nopaline-binding periplasmic protein NocT WT, PDB entry 4pox”, the dissociation constant (Kd) was 3700 nM (active).

Take `CC(C)(C)c1cccc(C2C=CC=NC2=O)c1` (stereo not drawn): the Kd (protein: RNA-directed RNA polymerase, PDB entry 4ih7) is 5800 nM (active).

For the molecule `NC1NC(=O)c2[nH]cc(CN3C[C@H](CO)[C@@H](O)C3)c2N1` (stereo partly drawn), where the note is “protein: Purine nucleoside phosphorylase (W16Y, W94Y, W178Y, H257W mutation), PDB entry 4ear”, the Kd is 0.151 nM (active).

As to `CC1(C)CNC(=[N+]2CCN(c3ncnc4sc(CC(F)(F)F)cc34)CC2)S1`, under “protein: Menin (A541T mutation), PDB entry 4gq4”, the dissociation constant (Kd) is 22 nM (active).

In the case of `CC(C)[C@H](NC(=O)[C@H](CO[P+](O)(O)O)NC(=O)[C@H](CCCCN)NC(=O)[C@H](CCCNC(N)N)NC(=O)[C@H](CCCNC(N)N)NC(=O)[C@H](C)N)C(=O)O`, the dissociation constant (Kd) (protein: 14-3-3 protein sigma, PDB entry 3ux0) was 550 nM (active).

For the molecule `CC(C)[C@H](NC(=O)[C@H](CO[P+](O)(O)O)NC(=O)[C@H](CCCCN)NC(=O)[C@H](CCCNC(N)N)NC(=O)[C@H](CCCNC(N)N)NC(=O)[C@@H](N)CCCCN)C(=O)O`, the Kd (protein: 14-3-3 protein sigma, PDB entry 4fr3) is 70 nM (active).

On to `C[C@H](NC(=O)[C@H](CCCCN)NC(=O)[C@H](CC(=O)O)NC(=O)[C@@H](N)CCCCN)C(=O)N[C@@H](CCCCN)C(=O)N[C@@H](CO[P+](O)(O)O)C(=O)N[C@@H](CS)C(=O)O`, for which, under “protein: 14-3-3 PROTEIN ZETA/DELTA, PDB entry 4bg6”, the Kd was 69 nM (active).

In the case of `NC(=NCC[C@H](N)C(=O)O)NO`, the equilibrium dissociation constant (Kd) (protein: Arginase, PDB entry 4q3u) is 360 nM (active).

As to H-FNIVGTTYPC-OH, the equilibrium dissociation constant (Kd) (protein: Gephyrin GephE, PDB entry 4u90) is 288 nM (active).

As to `CC[C@H](C)[C@H](NC(=O)[C@@H](NC(=O)[C@@H](NC(=O)[C@H](CCCCN)NC(=O)[C@H](CC(=O)O)NC(=O)[C@@H](N)C(C)C)C(C)C)C(C)C)C(=O)N[C@@H](CC(N)=O)C(=O)N1CCC[C@H]1C(=O)N[C@@H](Cc1ccc(O)cc1)C(=O)N[C@@H](Cc1ccccc1)C(=O)NCC(=O)O` (H-VDKVVINPYFG-OH), the dissociation constant (Kd) (protein: Malcavernin CCM2 PTB domain, PDB entry 4wj7) was 13000 nM (active).

On to `CC[C@H](C)[C@H](NC(=O)[C@@H](NC(=O)[C@H](Cc1ccc(O)cc1)NC(=O)[C@H](C)N)[C@@H](C)O)C(=O)N[C@@H](CS)C(=O)N[C@@H](C)C(=O)NCC(=O)N[C@H](C(=O)N[C@@H](CCC(N)=O)C(=O)N[C@H](C(=O)N[C@@H](CC(=O)O)C(=O)N1CCC[C@H]1C(=O)O)[C@@H](C)O)[C@@H](C)O` (H-AYTICAGTQTDP-OH), for which the Kd (protein: Dynein light chain 1, cytoplasmic LC8, PDB entry 4qh7) was 1140 nM (active).

As for `CC[C@H](C)[C@H](NC(=O)[C@H](CC(N)=O)NC(=O)[C@@H](N)Cc1ccccc1)C(=O)N[C@H](C(=O)NCC(=O)N[C@H](C(=O)N[C@H](C(=O)N[C@@H](Cc1ccc(O)cc1)C(=O)N1CCC[C@H]1C(=O)O)[C@@H](C)O)[C@@H](C)O)C(C)C` (H-FNIVGTTYP-OH), the Kd (protein: Gephyrin GephE, PDB entry 4tk2) was 190000 nM (active).

With `CC[C@H](C)[C@H](NC(=O)[C@H](CC(N)=O)NC(=O)[C@@H](N)Cc1ccccc1)C(=O)N[C@H](C(=O)NCC(=O)N[C@H](C(=O)N[C@H](C(=O)N[C@@H](Cc1ccc(O)cc1)C(=O)N1CCC[C@H]1C(=O)N[C@H](C(=O)N[C@@H](CC(N)=O)C(=O)O)[C@@H](C)CC)[C@@H](C)O)[C@@H](C)O)C(C)C` (H-FNIVGTTYPIN-OH), the Kd (protein: Gephyrin GephE, PDB entry 4tk1) is 190000 nM (active).

For the molecule `CC[C@H](C)[C@H](NC(=O)[C@H](CO)NC(=O)[C@@H](N)Cc1ccccc1)C(=O)N[C@H](C(=O)NCC(=O)N[C@H](C(=O)N[C@@H](CC(C)C)C(=O)N[C@@H](Cc1ccc(O)cc1)C(=O)N1CCC[C@H]1C(=O)O)[C@@H](C)O)C(C)C` (H-FSIVGTLYP-OH), the dissociation constant (Kd) was 8000 nM (active) (protein: Gephyrin GephE, PDB entry 4tk3) and 8000 nM (active) (protein: Gephyrin GephE, PDB entry 4tk4).
